Experimental data taken from PubChem BioAssay (NCI).
Compounds without any hit were thinned out: in the full panel of roughly 79,000, 15% have a hit. The source made the active and inactive calls. No stated cut-off is given here; in the data, active means growth inhibition above about 70%; inactive means the rest. Where a SMILES comes first, the peptide text is derived from it. The star is where a group is joined. Boc = CC(C)(C)OC(=O)*

Columns and labels:
[1] = NCI Yeast Anticancer Drug Screen. Data for the rad50 strain (AID 155);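 further: 0% = growth of vehicle-only cultures of the same strain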; conditions: S. cerevisiae rad50 strain growth inhibition; at 50.0 µM; hits give high values
Summary of the method: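 Relative growth inhibition (compound vs vehicle) was measured in yeast with a defined repair-gene alteration.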

[2] = NCI Yeast Anticancer Drug Screen. Data for the mec2-1 strain (AID 157); conditions: S. cerevisiae mec2-1 strain, at 50.0 µM, hits give high values
Summary of the method: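 Test agents were screened against the mec2-1 yeast strain, with defined DNA repair or cell cycle alteration. Growth was scored as inhibition against vehicle-only controls.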

[3] = NCI Yeast Anticancer Drug Screen. Data for the sgs1 mgt1 strain (AID 161);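 further: 0% = growth of cultures given vehicle only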; conditions: S. cerevisiae sgs1 mgt1 strain, at 50.0 µM, hits give high values
Summary of the method: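 Test agents were incubated with a DNA-repair-mutant yeast strain. Growth was then read and compared against vehicle-treated controls.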

[4] = NCI Yeast Anticancer Drug Screen. Data for the cln2 rad14 strain (AID 165);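 further: 0% = growth equal to vehicle treated cultures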; conditions: S. cerevisiae cln2 rad14 strain, at 50.0 µM, hits give high values
Summary of the method: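 Growth of compound-exposed yeast (cln2 rad14 genotype) measured and expressed as inhibition relative to vehicle.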

[5] = NCI Yeast Anticancer Drug Screen. Data for the bub3 strain (AID 167); conditions: S. cerevisiae bub3 mutant strain, at 50.0 µM, hits give high values
Summary of the method: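 Screening used yeast with an engineered genetic alteration affecting cell cycle control. Compound-exposed cultures were compared with vehicle cultures, and reduced growth was taken as inhibition.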

[6] = NCI Yeast Anticancer Drug Screen. Data for the mlh1 rad18 strain (AID 175); conditions: S. cerevisiae mlh1 rad18 strain growth inhibition; at 50.0 µM; hits give high values
Summary of the method: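 In this whole-cell yeast screen, a strain with altered DNA damage repair is challenged with compound, and its growth is measured against matched vehicle-treated controls.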

Measured: growth inhibition

C#CCNC(=O)CCC(N)C(=O)O (stereo unspecified)
inactive: [1] -0.1% | [2] -15.2% | [3] -14.8% | [4] 3.05% | [5] -11.8% | [6] 2.65%

CC(C)(C)C1CCC2c3c([nH]c4ccccc34)C3C(=O)N(c4ccc(C#N)cc4)C(=O)C3C2C1 (stereo unspecified)
inactive: [1] 53.3% | [2] 50.2% | [3] 54.9% | [4] 16.9% | [5] 38.6% | [6] 38.8%

COC(=O)C1=CN(c2ccccc2)C(=O)C1
inactive: [1] 5.5% | [2] -14.3% | [3] -6.95% | [4] -26.1% | [5] -8.7% | [6] 7.45%

CCCCCC/C=N/Nc1ccc([N+](=O)[O-])cc1[N+](=O)[O-]
inactive: [1] 1.65% | [2] -18.9% | [3] -11.2% | [4] -48.2% | [5] -6.95% | [6] -4.9%

CC1CCc2ccccc2N1C(=O)c1cccc([N+](=O)[O-])c1C(=O)O (stereo unspecified)
inactive: [1] -6.1% | [2] 2.7% | [3] 27.4% | [4] -11.6% | [5] 21.7% | [6] 5.5%

CC1C(=O)C2C1CS2(=O)=O (stereo unspecified)
inactive: [1] -0.9% | [2] 0.65% | [3] 5% | [4] -59.1% | [5] 13% | [6] -5.45%

COC(=O)CC1(C(=O)OC)OC(=O)c2ccccc2N1C (stereo unspecified)
inactive: [1] 8.2% | [2] 12% | [3] 19.9% | [4] -24.6% | [5] -8.35% | [6] 12.3%

Cc1nc(CC#N)n[nH]1
inactive: [1] 24.5% | [2] 18% | [3] 17.1% | [4] 11.3% | [5] 24.8% | [6] 19.7%

O=c1oc2nc(-c3ccccc3)[nH]c(=O)c2c(O)c1Cc1ccccc1
inactive: [1] 6.35% | [2] 2.75% | [3] 1.55% | [4] 8.7% | [5] 27.6% | [6] 26.9%

CC(Cl)(CO)CCl (stereo unspecified)
inactive: [1] 5.45% | [2] 9.5% | [3] -2.65% | [4] 4.05% | [5] -6.4% | [6] 2.05%

O=C(CC(=O)c1ccc(Cl)cc1)c1ccc(Cl)cc1
inactive: [1] 12.9% | [2] 14.5% | [3] -3.95% | [4] 0.35% | [5] 8.9% | [6] 4.45%

Cc1ccccc1S(=O)(=O)Nn1cnc2ccc(S(=O)(=O)Nc3ccc(Cl)cc3)cc2c1=O
inactive: [1] 40.1% | [2] 0.25% | [3] 40.6% | [4] 6.95% | [5] 23.9% | [6] 30.1%

COc1ccc(Cc2ccc(OC)cc2)cc1
inactive: [1] -34.2% | [2] -5.3% | [3] 8.15% | [4] -9.15% | [5] 5.15% | [6] -15%

Cc1cccc(C)c1NC(=O)C(=O)C(C(=O)c1ccccc1-c1ccccc1)C1OC(=O)c2ccccc21 (stereo unspecified)
inactive: [1] 26.6% | [2] 15.4% | [3] 12.2% | [4] -29.6% | [5] 2.2% | [6] 23.6%

CCC(CO)NC(=O)c1cccnc1 (stereo unspecified)
inactive: [1] -13.5% | [2] -8.3% | [3] -2.85% | [4] -19% | [5] -7.6% | [6] 2.25%

COC(=O)C(Cc1ccccc1)NC(=O)C(Cc1ccccc1)NC(=O)OC(C)(C)C (stereo not drawn) (Boc-Phe-Phe-OMe; configuration not given here)
inactive: [1] -7.05% | [2] -4.3% | [3] -18.9% | [4] -51% | [5] 0.15% | [6] -6.4%

Cc1ccc2c(c1)NC(C1Nc3cc(C)ccc3O1)O2 (stereo unspecified)
inactive: [1] -0.3% | [2] -6.8% | [3] -1.25% | [4] -46.5% | [5] -16.9% | [6] -12.2%

N/C=N/OC(=O)c1ccccc1
inactive: [1] 11.5% | [2] 14.4% | [3] 11.8% | [4] 4.7% | [5] 0.5% | [6] 8.25%

Cc1c(CCCl)c(=O)n2c([nH]c3ccccc32)c1C#N
inactive: [1] 56.5% | [2] -56.5% | [3] 18.6% | [4] 5.2% | [5] -52.1% | [6] 62%

O=C(CCC(O)(C(=O)c1ccccc1)c1ccccc1)c1ccccc1 (stereo unspecified)
inactive: [1] 9.25% | [2] 9.5% | [3] -0.1% | [4] 6.35% | [5] 0.4% | [6] 26.4%

NC(=O)NC(c1ccc(O)cc1)c1cc2c(cc1O)OCO2 (stereo unspecified)
inactive: [1] -4% | [2] 1.9% | [3] -11.8% | [4] -36.8% | [5] 5.75% | [6] -0.55%

N#Cc1cnc(SCC(=O)O)nc1N
inactive: [1] -27.2% | [2] -39.6% | [3] -15.5% | [4] 8.8% | [5] -36.2% | [6] -13.4%

O=[N+]([O-])c1ccc(N=CC2CCC=CO2)cc1 (stereo unspecified)
inactive: [1] -4.3% | [2] 17.8% | [3] -10.2% | [4] -27.9% | [5] -9.4% | [6] -14.9%

O=c1cc(-c2ccc(F)cc2)oc2ccccc12
inactive: [1] 40% | [2] -7.45% | [3] -9.05% | [4] 0.95% | [5] 13.7% | [6] 30.4%

C#CCOC(=O)C(N)CC(N)=O (stereo unspecified)
inactive: [1] -13.8% | [2] -21.9% | [3] -40.6% | [4] -11.8% | [5] -26.6% | [6] -17.2%

COC(=O)C(=O)CC(=O)CCn1ncc(Cl)c(Cl)c1=O
inactive: [1] -14.3% | [2] -25.4% | [3] -1.3% | [4] 6.45% | [5] -13.6% | [6] -17.7%

Nc1ccc(C(=O)Nc2ccc(NC(=O)c3ccco3)c(O)c2)cc1
inactive: [1] 2.5% | [2] -11.3% | [3] 31.6% | [4] 13.4% | [5] 20.7% | [6] 10.1%

Cc1cc(N(CCC#N)CCC#N)ccc1/C=C/C(=O)Nc1cccc(Cl)c1
inactive: [1] 8.95% | [2] 4.6% | [3] 3.55% | [4] 13.2% | [5] 27.4% | [6] 7.65%

C[C@H](CCC(=O)O[C@@H]1CC[C@@]2(C)C(CC[C@H]3[C@@H]4CC[C@H]([C@H](C)CCc5nc6ccccc6[nH]5)[C@@]4(C)CC[C@@H]32)C1)[C@H]1CC[C@H]2[C@@H]3CCC4C[C@H](O)CC[C@]4(C)[C@H]3CC[C@]12C (stereo partly specified)
inactive: [1] 5.8% | [2] -2.55% | [3] -16.4% | [4] 11.3% | [5] 6.2% | [6] -6.05%

C#CC(NC(C)(C)CC(C)(C)C)C(C)C (stereo unspecified)
inactive: [1] 31.1% | [2] 4.25% | [3] 0.55% | [4] 6.8% | [5] 4.1% | [6] 12.2%

Cc1ncc([N+](=O)[O-])n1CCNS(=O)(=O)CCCn1ccnc1[N+](=O)[O-]
inactive: [1] -4.85% | [2] -17.1% | [3] -18.9% | [4] -25.7% | [5] -18.5% | [6] -58.7%

CCOc1ccnc2c(OC)c(C)c3nc4ccccc4nc3c12
active: [6] 91%
inactive: [1] 7.6% | [2] -13.2% | [3] -4.65% | [4] 13.6% | [5] -7.3%

O=C(O)c1cccc(F)c1C(=O)c1ccc2ccccc2c1
inactive: [1] -13.7% | [2] 4.15% | [3] -12.8% | [4] -15.2% | [5] -22.1% | [6] -9.7%

COc1ccc(/C(Cl)=C(\C=O)c2cc(OC)c(OC)c(OC)c2)cc1OC
inactive: [1] -0.9% | [2] 23.1% | [3] -5% | [4] 13.8% | [5] -3.45% | [6] 13.9%

Nc1c(Cl)ncnc1Nc1ccc(O)cc1
inactive: [1] -3.85% | [2] -1.2% | [3] 5.2% | [4] 5.8% | [5] 24.8% | [6] 1.4%

CC(=O)OCC1OC(n2c(=O)n(-c3ccccc3)c(=O)c3ccccc32)C(OC(C)=O)C(OC(C)=O)C1OC(C)=O (stereo unspecified)
inactive: [1] -12.8% | [2] 11.3% | [3] -7.9% | [4] 19.1% | [5] -6.85% | [6] 4.65%

COC(=O)CC1=CCCc2ccccc21
inactive: [1] -3.95% | [2] 1.55% | [3] -2.85% | [4] 7% | [5] 0.35% | [6] -22.2%

NCCCn1cnc2c(N)ncnc21
inactive: [1] 8.95% | [2] -1.55% | [3] -4.55% | [4] -18.6% | [5] -16.4% | [6] 0.65%

O=C1CCC(=O)c2cc(Br)ccc2N1
inactive: [1] 25.8% | [2] 11.8% | [3] 2.85% | [4] 13% | [5] 46.2% | [6] 23.1%

CNC(=O)Nc1[nH]c(=O)ncc1Cl
inactive: [1] 6.45% | [2] -0.35% | [3] 8.95% | [4] -5.1% | [5] 16.2% | [6] 5.2%

CC(C)(c1ccc([N+](=O)[O-])cc1)c1ccc(N)c([N+](=O)[O-])c1
inactive: [1] 0.65% | [2] -9.65% | [3] -10.6% | [4] 0.1% | [5] -9.1% | [6] -13.1%
